For some of these results: Potency and affinity values are given separately.

Holding throughout (set-up): scale not given: direction of the effect not stated beside the values
Assay [1] deals with Protein translocase subunit SecA (Escherichia coli (strain K12)) (UniProt P10408). The assay is described as follows: Assay to Identify E. coli SecA ATPase Inhibitors. Type of assay: functional. The conditions noted are these: 30 µM.
Assay [2] has as its target T1, Ubiquitin-activating enzyme e1, putative (Leishmania donovani (strain BPK282A1)) (UniProt E9BSI1).
T1 sequence (whole entry): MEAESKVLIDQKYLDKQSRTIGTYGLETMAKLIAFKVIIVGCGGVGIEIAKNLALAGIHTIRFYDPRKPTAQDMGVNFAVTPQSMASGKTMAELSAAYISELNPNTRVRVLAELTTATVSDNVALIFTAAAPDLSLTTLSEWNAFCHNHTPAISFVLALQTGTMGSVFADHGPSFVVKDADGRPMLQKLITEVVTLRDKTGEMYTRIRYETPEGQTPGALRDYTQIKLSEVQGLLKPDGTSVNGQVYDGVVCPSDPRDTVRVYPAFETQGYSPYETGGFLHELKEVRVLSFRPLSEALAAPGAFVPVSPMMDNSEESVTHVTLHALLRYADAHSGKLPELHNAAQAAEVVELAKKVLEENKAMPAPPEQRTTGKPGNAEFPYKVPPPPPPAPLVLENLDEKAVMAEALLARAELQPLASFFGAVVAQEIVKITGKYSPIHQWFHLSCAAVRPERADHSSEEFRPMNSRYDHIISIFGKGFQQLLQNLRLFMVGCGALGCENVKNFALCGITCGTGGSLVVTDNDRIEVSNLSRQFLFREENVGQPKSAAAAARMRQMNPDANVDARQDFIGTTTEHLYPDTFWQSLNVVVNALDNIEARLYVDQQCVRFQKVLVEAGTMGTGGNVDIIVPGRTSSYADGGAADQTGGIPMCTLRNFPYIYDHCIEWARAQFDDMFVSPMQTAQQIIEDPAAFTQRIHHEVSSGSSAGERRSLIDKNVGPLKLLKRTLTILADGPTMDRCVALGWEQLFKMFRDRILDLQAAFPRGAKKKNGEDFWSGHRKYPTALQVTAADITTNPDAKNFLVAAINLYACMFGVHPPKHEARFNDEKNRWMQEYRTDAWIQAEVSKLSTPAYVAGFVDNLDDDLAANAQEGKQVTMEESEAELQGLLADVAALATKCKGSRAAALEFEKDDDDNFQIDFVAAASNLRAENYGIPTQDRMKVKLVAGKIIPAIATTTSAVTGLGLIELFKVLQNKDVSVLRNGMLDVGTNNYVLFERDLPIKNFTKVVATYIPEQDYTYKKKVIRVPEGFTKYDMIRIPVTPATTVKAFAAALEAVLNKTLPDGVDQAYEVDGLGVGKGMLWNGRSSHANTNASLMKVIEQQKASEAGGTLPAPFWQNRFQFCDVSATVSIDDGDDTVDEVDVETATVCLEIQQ
Kind of assay: Leishmania donovani Ubiquitin Activating Enzyme (LdE1). Type of assay: functional. The conditions noted are these: 30 µM.

Assay [3] concerns the target T2, Aspartate--tRNA(Asp/Asn) ligase (Mycobacterium tuberculosis (strain ATCC 25618 / H37Rv)) (UniProt P9WFW3). Also: in the data most compounds retested in dose-response had high values.
T2 sequence (whole entry): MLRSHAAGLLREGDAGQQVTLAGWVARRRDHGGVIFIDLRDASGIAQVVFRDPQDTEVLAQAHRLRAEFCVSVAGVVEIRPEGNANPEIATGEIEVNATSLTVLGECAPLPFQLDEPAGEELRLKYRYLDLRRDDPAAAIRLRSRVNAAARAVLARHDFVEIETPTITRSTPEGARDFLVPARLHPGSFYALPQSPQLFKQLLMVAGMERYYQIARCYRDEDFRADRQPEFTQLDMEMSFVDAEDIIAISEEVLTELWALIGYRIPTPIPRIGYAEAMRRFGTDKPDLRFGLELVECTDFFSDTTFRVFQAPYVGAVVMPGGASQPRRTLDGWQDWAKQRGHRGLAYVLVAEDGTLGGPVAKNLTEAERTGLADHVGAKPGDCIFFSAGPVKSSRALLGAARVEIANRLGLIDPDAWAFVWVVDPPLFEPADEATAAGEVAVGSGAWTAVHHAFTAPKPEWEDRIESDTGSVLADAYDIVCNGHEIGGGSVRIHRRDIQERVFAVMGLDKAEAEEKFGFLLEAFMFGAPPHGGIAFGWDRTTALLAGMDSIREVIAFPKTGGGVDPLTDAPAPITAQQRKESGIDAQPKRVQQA
The assay is described as follows: Assay for Asp RNA synthetase-1 from Mycobacterium tuberculosis. In kind it is functional. The settings on record: 30 µM.

Assay [4] concerns the target AMP-activated protein kinase, AMPK (Homo sapiens) (UniProt P54646+O43741+P54619+Q9UGJ0+Q9Y478+Q13131+Q9UGI9). Kind of assay: AMP-dependent Kinase enzyme assay. An in vitro enzyme assay that detects ADP turnover that is directly proportional to AMPK activity. This uses naive AMPK that is activated during the assay with MK-8722. Type of assay: functional. The settings on record: 30 µM.

Assay [5] deals with Sialic acid-binding Ig-like lectin 9 (Homo sapiens) (UniProt Q9Y336). The assay is described as follows: Hs-Siglec9 ALPHAscreen SOP 20170721. The conditions noted are these: 10 µM. In general terms: In Alpha technology, singlet oxygen from a donor bead excites a nearby acceptor bead.
Chain of Sialic acid-binding Ig-like lectin 9 (Homo sapiens) (Q9Y336 whole entry): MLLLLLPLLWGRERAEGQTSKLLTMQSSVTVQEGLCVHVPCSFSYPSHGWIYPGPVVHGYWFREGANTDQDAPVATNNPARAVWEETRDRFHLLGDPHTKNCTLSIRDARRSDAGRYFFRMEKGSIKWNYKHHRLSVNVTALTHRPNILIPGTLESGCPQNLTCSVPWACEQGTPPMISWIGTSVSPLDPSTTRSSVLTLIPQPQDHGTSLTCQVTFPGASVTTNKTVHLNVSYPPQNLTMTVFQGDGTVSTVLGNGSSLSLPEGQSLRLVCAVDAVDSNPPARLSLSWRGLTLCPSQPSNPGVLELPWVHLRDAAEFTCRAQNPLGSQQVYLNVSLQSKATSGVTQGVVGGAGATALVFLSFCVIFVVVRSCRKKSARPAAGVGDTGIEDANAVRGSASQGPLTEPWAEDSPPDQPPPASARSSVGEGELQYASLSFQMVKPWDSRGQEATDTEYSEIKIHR
A further assay deals with Trypanosoma cruzi. The assay is described as follows: Trypanosoma cruzi phosphomannomutase and mannose-1-phosphate guanylyltransferase assay. Type of assay: functional. The settings on record: 10 µM.
Assay [6] deals with T3, Arginase-2, mitochondrial (Homo sapiens) (UniProt P78540).
T3 sequence (whole entry): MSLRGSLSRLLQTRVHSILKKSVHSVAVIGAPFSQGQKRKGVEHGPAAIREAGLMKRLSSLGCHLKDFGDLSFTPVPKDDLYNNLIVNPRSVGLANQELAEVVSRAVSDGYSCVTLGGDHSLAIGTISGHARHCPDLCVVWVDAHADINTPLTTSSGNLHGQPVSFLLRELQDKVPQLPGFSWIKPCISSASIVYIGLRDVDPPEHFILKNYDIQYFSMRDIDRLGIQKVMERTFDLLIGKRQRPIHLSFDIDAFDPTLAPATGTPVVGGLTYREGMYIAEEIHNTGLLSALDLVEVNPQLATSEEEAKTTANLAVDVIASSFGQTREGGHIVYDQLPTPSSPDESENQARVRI
Kind of assay: in vitro enzyme assay to detect the production of urea directly proportional to the activity of Arginase II. Also: in the data most compounds retested in dose-response had high values. The settings on record: 33.3 µM. In kind it is functional.

Assay [7] concerns the target T4, Proteasome subunit beta (Trypanosoma cruzi) (UniProt O96673).
T4 sequence (whole entry): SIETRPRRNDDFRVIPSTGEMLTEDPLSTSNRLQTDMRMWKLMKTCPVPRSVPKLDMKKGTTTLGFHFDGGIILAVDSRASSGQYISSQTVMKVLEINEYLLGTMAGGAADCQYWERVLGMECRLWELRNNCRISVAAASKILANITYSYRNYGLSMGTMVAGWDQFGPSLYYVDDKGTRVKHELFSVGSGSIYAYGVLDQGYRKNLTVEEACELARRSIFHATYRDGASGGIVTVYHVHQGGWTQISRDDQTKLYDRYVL
The assay is described as follows: Trypanosoma cruzi proteasome chymotrypsin-like activity (TcProtChymo) assay. Also: in the data most compounds retested in dose-response had high values. In kind it is functional. The settings on record: 9.37 µM.

The next assay is filed under the species Homo sapiens. The assay is described as follows: To identify inhibition of the IFN signalling (Jak-Stat) pathway via expression of an eGFP reporter gene under the control of an IFN-stimulated response element (ISRE) containing MxA promoter. Type of assay: functional. The conditions noted are these: 30 µM. On the technique in general: A reporter such as luciferase makes a cellular process visible.

For assay [8], the target named is Shiga toxin 2 (Escherichia coli O157:H7) (UniProt P09385+P09386). Kind of assay: E. coli 0.157:H7 Shiga Toxin SOP - stx2 screening assay. Type of assay: functional. The conditions noted are these: 30 µM.
Assay [9] deals with T5, Tyrosyl-tRNA synthetase, putative (Trypanosoma cruzi (strain CL Brener)) (UniProt Q4DSP6).
T5 sequence (whole entry): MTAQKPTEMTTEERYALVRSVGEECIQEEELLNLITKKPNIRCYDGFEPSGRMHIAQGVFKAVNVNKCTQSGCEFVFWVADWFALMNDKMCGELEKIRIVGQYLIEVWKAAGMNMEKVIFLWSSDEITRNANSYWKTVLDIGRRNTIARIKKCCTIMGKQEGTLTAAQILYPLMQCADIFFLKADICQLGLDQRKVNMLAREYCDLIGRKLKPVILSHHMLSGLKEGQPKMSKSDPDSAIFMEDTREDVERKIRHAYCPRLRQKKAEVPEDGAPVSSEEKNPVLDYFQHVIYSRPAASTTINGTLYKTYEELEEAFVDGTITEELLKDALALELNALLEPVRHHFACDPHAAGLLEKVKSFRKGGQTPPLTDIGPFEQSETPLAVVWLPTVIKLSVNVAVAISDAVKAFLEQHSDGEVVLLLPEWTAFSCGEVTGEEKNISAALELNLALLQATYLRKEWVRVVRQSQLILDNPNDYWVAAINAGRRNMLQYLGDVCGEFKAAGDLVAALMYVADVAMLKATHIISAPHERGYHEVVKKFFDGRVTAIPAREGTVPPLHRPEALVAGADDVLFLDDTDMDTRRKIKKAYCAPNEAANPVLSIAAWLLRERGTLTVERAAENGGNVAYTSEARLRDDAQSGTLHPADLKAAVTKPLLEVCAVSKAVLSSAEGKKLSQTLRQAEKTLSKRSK
The assay is described as follows: Trypanosoma cruzi tyrosyl tRNA synthetase (TcYRS) _High Tyrosine SOP. Also: in the data most compounds retested in dose-response had high values. Type of assay: functional. The conditions noted are these: 30 µM.

In assay [10] the target is T5, Tyrosyl-tRNA synthetase, putative (Trypanosoma cruzi (strain CL Brener)). The assay is described as follows: Trypanosoma cruzi tyrosyl tRNA synthetase (TcYRS) SOP. In kind it is functional. The conditions noted are these: 30 µM.
The target of assay [11] is Chromo domain-containing protein 1 (Saccharomyces cerevisiae (strain ATCC 204508 / S288c) (Baker's yeast)) (UniProt P32657). Kind of assay: ScCHD-1 Enzyme Inhibition Assay. Also: in the data most compounds retested in dose-response had high values. In kind it is functional. The settings on record: 30 µM.
Chain of Chromo domain-containing protein 1 (Saccharomyces cerevisiae (strain ATCC 204508 / S288c) (Baker's yeast)) (P32657 whole entry, the tested form may be a part): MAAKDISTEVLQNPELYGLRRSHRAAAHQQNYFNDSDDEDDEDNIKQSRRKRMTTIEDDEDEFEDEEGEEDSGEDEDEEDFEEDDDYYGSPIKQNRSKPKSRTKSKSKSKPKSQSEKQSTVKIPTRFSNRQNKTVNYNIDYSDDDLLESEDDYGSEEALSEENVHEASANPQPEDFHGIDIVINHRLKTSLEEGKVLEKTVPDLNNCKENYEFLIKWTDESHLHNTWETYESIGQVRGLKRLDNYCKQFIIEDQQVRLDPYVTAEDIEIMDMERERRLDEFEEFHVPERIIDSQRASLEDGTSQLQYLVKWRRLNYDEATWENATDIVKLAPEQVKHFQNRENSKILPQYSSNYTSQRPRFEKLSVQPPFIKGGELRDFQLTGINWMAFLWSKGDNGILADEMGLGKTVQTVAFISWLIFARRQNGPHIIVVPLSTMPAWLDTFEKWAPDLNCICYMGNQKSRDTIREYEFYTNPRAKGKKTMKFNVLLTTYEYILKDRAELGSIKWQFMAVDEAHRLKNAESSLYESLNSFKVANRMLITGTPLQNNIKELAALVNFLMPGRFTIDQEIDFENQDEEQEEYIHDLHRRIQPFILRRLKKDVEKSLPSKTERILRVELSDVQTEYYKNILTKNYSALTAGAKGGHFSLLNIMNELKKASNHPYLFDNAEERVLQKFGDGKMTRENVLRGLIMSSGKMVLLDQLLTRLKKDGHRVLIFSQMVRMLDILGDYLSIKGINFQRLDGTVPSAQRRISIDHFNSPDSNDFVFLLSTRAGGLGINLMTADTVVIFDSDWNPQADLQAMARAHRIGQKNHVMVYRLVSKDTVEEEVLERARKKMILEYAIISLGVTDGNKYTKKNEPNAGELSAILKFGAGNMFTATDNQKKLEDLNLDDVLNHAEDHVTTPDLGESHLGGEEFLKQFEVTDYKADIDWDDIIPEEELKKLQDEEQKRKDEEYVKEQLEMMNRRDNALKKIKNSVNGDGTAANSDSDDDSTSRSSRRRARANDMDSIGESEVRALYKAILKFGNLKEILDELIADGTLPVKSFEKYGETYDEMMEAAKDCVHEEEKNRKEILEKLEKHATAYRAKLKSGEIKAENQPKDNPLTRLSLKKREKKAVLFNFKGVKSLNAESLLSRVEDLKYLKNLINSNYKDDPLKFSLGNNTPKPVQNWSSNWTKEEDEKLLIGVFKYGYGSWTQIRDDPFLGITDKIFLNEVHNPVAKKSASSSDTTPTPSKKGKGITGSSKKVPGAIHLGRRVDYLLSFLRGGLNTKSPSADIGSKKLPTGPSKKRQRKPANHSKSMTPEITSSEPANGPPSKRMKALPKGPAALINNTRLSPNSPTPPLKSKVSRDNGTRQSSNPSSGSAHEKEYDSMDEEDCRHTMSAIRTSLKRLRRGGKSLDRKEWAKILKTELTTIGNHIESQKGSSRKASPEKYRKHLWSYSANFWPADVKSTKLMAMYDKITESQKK

Chain of Protein translocase subunit SecA (Escherichia coli (strain K12)) (P10408 whole entry): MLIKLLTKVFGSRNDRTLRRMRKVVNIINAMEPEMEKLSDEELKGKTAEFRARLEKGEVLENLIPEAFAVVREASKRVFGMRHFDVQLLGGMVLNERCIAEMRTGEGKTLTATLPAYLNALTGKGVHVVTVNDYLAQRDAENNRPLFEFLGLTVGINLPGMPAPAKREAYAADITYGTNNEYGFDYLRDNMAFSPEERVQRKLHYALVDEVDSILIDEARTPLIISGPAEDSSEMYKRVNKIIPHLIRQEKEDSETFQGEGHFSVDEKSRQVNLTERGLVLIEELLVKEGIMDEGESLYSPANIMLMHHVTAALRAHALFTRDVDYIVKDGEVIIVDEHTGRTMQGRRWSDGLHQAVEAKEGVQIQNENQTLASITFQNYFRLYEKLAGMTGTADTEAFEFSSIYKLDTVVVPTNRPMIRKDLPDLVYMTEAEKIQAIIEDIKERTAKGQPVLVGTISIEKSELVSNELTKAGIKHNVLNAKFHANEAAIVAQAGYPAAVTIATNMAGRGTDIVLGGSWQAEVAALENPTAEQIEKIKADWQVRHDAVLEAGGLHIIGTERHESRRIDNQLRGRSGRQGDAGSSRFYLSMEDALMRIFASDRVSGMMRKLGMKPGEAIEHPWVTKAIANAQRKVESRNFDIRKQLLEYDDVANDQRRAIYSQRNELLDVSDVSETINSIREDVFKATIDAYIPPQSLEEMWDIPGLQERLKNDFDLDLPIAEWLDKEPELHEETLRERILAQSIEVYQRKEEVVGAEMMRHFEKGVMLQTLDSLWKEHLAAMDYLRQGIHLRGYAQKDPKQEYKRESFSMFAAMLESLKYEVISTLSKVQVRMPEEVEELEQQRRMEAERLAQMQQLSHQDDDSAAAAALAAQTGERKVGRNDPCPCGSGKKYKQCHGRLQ

For the compound `Cc1noc(C)c1CN1CCOC2(CCCN(c3nccs3)C2)C1` (configuration not stated), the Percent Effect in assay [1] was -8.9%; in assay [2], 8%; in [3] it was 7.92%; in assay [4], 26.5%; in assay [5], 1.44%; in the assay on Trypanosoma cruzi, -6.18%. Moreover, the Percent Effect is -56.1% in assay [6]; 2.91% in assay [7]; 21.7% in the assay filed under Homo sapiens; -14.3% in assay [8]; -7.29% in assay [9]; -30% in [10]. Moreover, in assay [11], the Percent Effect was -4.72%.
Consider `CC(Cc1c(F)cccc1F)NC(=O)Nc1cnn(CC(N)=O)c1` (configuration not stated), for which the Percent Effect is -4.08% in assay [1]; 21.5% in assay [2]; -0.509% in [3]; -1.23% in [4]; -0.0747% in assay [5]; 0.513% in the assay on Trypanosoma cruzi. For the same compound, the Percent Effect was -1.07% in assay [6]; 19.7% in assay [7]; 15% in the assay listed under Homo sapiens; -36.4% in assay [8]; 3.12% in [9]; 17.7% in assay [10]. In addition, the Percent Effect in assay [11] was -23.1%.
As to `O=C1[C@H]2CN(Cc3cccs3)C[C@H]2CN1c1cncnc1`, the Percent Effect is -5.75% in assay [1]; 2.6% in [2]; -7.76% in assay [3]; 1.57% in [4]; 4.28% in assay [5]; -3.25% in the assay with Trypanosoma cruzi. For the same compound, the Percent Effect in assay [6] is -8.28%; in [7], 9.65%; in the assay listed under Homo sapiens it was 7.38%; in [8] it was -49.4%; in assay [9], 2.15%; in assay [10], 1.24%. In addition, in assay [11], the Percent Effect came out at 1.9%.
As to `O=C(N[C@H]1CN[C@H]2CCCO[C@H]21)c1cscn1`, the Percent Effect in assay [1] is 1.11%; in [2], 21.9%; in assay [3], 4.92%; in assay [4], -4.2%; in assay [5], 5.27%; with Trypanosoma cruzi it was 0%. For the same compound, the Percent Effect in assay [6] is -1.6%; in assay [7], 18.6%; in the assay listed under Homo sapiens it was 4.9%; in [8], -0.964%; in assay [9], 7.29%; in [10], 13.6%. Also, the Percent Effect in [11] was -4.35%.

These data come from ChEMBL document CHEMBL3988442, “University of Dundee, Small-Polar-MMV Screening Library” (2021).
